HepG2 tox: counter-screen for TGF-b inhibitors: cytotoxicity in HepG2 cells | AID 588856 | HepG2 CAGA-GFP viability, ATP luminescence, 18 h | Potency, µM (doses to about 46.1 µM), inactives show top-dose activity change, negative = cytotoxicity, usual class: cytotoxic | hit rate 0.76% among 410,000; further: potency means the concentration at half of the fitted maximal effect
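CellTiter-Glo luminescence gave cytotoxicity after 18 hours at 37 degrees C. The cells were HepG2 CAGA-GFP in 1% FBS DMEM, stimulated with 500 pg/mL TGF-beta after compound addition. %Activity was normalised to no-cell wells (complete cell-killing) and DMSO (no toxicity), and curves were fitted and classified.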
TDP1 cell noCPT: qHTS for Inhibitors of human tyrosyl-DNA phosphodiesterase 1 (TDP1): qHTS in cells in absence of CPT; DT40 Tdp1-/- hTDP1 cells, no CPT, ATP luminescence, 48 h; Potency, µM (series often up to 46.2 µM), without a hit: at the top dose activity change, negative = growth inhibition, hits mostly inhibitors; hit rate 15% among 420,000; AID 686978, 2013; further: potency means the concentration at half of the fitted maximal effect; on the % scale 0 is the no-effect control and ±100 the full control effect; nearly all actives have a fitted effect of over 55% in size
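Stably hTDP1-transfected Tdp1-null chicken DT40 cells were treated with library compounds minus camptothecin and grown for at least 48 hr at 37 °C, after which cellular ATP was quantified by luminescence.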
TGFb SMAD3 inh: inhibitors of TGF-b signaling. HepG2 CAGA-GFP TGF-b/SMAD3 reporter, GFP fluorescence, 18 h; TGF-beta stimulated, 500 pg/mL final. hit rate 1.2% among 410,000. Potency, µM (titrated, usually from 46.1 µM), without a hit: at the top dose activity, negative = inhibition, hits mostly inhibitors. AID 588855; further: potency means the concentration at half of the fitted maximal effect; on the % scale 0 is the no-effect control and ±100 the full control effect; nearly all actives have a fitted effect of over 65% in size
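First, reporter cells (HEPG2 CAGA-GFP) rested 2 h at 37 degrees C. Next, compounds were pinned in and TGF-beta added to 500 pg/mL final. After 18 h, GFP was imaged per cell and summed per well.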
IL-1B inflam inh: blocks inflammasome-driven IL-1 beta release; THP-1 LPS/ATP IL-1B secretion, AlphaLISA, 16 h; hits give low values; activity change, % at 57.5 µM; hit rate 4.7% among 360,000; AID 743279; in the data active means activity change below about -50%; inconclusive means mostly about -30% to -49%; further: on the % scale 0 is the no-effect control and ±100 the full control effect
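Secreted IL-1B measured by AlphaLISA bead assay after 16 h compound exposure of THP-1 cells; compounds (final up to 57.5 uM) added 1 h before LPS (250 ng/mL) and ATP (1.25 mM) stimulation; lower signal means less secretion.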
TDP1 block: inhibitors of human tyrosyl-DNA phosphodiesterase TDP1; Q9NUW8; AID 485290; Potency, µM (doses to about 130 µM), for the others: at the top dose activity change, negative = inhibition, usual class: inhibitors; recombinant TDP1, AlphaScreen DNA substrate cleavage; hit rate 0.28% among 350,000; further: potency means the concentration at half of the fitted maximal effect; on the % scale 0 is the no-effect control and ±100 the full control effect; nearly all actives have a fitted effect of over 40% in size
Target sequence (Q9NUW8 whole entry, looked up): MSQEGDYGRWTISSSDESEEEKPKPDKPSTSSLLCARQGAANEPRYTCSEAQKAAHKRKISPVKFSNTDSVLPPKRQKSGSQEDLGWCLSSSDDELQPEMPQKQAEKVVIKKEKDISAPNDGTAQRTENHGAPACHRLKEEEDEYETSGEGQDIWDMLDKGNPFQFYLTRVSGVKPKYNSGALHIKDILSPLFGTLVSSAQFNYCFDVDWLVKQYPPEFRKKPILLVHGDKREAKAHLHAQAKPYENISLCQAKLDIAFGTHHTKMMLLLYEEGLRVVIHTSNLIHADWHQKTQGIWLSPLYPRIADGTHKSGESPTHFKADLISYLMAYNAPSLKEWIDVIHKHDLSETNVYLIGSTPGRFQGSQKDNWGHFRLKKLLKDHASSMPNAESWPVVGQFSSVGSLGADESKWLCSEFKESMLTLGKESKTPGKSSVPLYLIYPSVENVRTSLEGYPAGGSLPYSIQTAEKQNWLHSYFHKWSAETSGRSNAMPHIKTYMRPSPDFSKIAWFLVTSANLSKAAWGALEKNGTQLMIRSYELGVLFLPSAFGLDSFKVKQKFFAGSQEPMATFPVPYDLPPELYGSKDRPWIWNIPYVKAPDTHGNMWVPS
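Recombinant human Tdp1 (E. coli-expressed, 1 nM final) preincubated with compounds 15 min at room temperature, then 5'-biotin/3'-phosphotyrosine-FITC DNA substrate (15 nM final) added for 5 min. AlphaScreen beads (10 ug/ml final) added 10 min; cleavage lowers signal.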
DT40 TDP1 CPT: growth inhibition of DT40 Tdp1-/-;hTDP1 cells with camptothecin (screen for TDP1 inhibitors) | chicken DT40 Tdp1-/-;hTDP1 cells + 20 nM CPT, ATP luminescence, 48 h | Potency, µM (doses to about 46.2 µM), inactives show at the top dose activity change, negative = growth inhibition, most hits filed as inhibitors | hit rate 12% among 420,000; further: potency means the concentration at half of the fitted maximal effect; on the % scale 0 is the no-effect control and ±100 the full control effect; nearly all actives have a fitted effect of over 55% in size
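Chicken DT40 Tdp1-/- cells stably complemented with human TDP1 were seeded at 400 cells/well in medium containing 20 nM camptothecin, exposed to pin-transferred compounds, and grown at 37 °C for at least 48 hr. Viability was read as ATP luminescence.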
An asterisk follows results filed as active; ? = inconclusive; nt = not tested or not shown. Shown are actives, neighbours in structure and some others; about 19% of the full set was active somewhere. Unless noted, the call rests on the fitted dose curve; in most records, active means well fitted curve in the direction sought with a large enough effect; inconclusive means small, poorly fitted or top-dose-only effect, or another doubt; inactive means no such curve, though single readings can be large; an effect the other way counts as inactive or inconclusive.

SMILES	HepG2 tox	TDP1 cell noCPT	TGFb SMAD3 inh	IL-1B inflam inh	TDP1 block	DT40 TDP1 CPT
COc1ccccc1N1CCN(CC(=O)Nc2ccc(Cl)c(C(F)(F)F)c2)CC1	-11%	?	?	-10	-3%	21µM*
CN(C)CCCNCCCN	nt	nt	nt	nt	14%	nt
COc1ccc(OC)c(CNc2ccc3c(c2)CCC3)c1	-19%	16µM*	-15%	-27	10%	?
CCNc1ncc2nc(-c3cn(C)c4ccccc34)c(=O)n(C[C@H]3CCCO3)c2n1	nt	-3%	nt	nt	nt	5%
O=C(/C=C/c1ccccc1)NC(NC(=S)Nc1cccc(O)c1)C(Cl)(Cl)Cl (configuration not stated)	-46%	18µM*	?	-117*	5%	?
COc1ccc(N2CCN(c3oc(/C=C/c4cc(OC)c(OC)c(OC)c4)nc3C#N)CC2)cc1	-10%	3.7µM*	-2%	nt	0%	2.9µM*
CCCCCn1c(=O)[nH]c2cc(C(=O)N3CCN(c4ccc(OC)cc4)CC3)ccc2c1=O	-8%	18µM*	?	nt	9%	9.2µM*
Cc1csc(N(C(=O)c2cccc(S(=O)(=O)N(C)C)c2)c2ccccc2)n1	-37%	?	?	-14	6%	15µM*
Cc1ccc(S(=O)(=O)N2CCC(C(=O)Nc3ccc(S(=O)(=O)N4CCCC4)cc3)CC2)cc1C	-15%	18µM*	-3%	5	0%	?
COc1cccc(C2c3c(ncn(-c4ccc(C#N)cc4)c3=N)Oc3ccc4ccccc4c32)c1 (configuration not stated)	nt	nt	nt	nt	0%	nt
CC(Sc1nnc(-c2ccco2)n1N)C(=O)NCc1ccc2c(c1)OCO2 (configuration not stated)	5%	4%	-3%	-2	-7%	-10%
CN(c1ccccc1)S(=O)(=O)c1ccc(C(=O)Nc2nnc(C3=COCCO3)o2)cc1	-36%	?	-22%	0	8%	?
Cc1ccc(S(=O)(=O)N(C)c2ccc3sc(C)nc3c2)cc1	-24%	23µM*	-21%	27	4%	?
CNC(=S)NN=C(C)c1ccc(OC)cc1O	-3%	0.012µM*	?	-76*	nt	0.016µM*
CCc1nc2ccc(C(=O)N3CCN(S(=O)(=O)CC)CC3)cn2c1N(C)CCC(C)C	3.2µM*	?	0%	1	nt	?
O=C1NC[C@H](CCCCN2C[C@H](Cc3ccc(O)cc3)N(CCc3ccc(O)cc3)C(=O)C2=O)N(CC2CCCCC2)C1=O	nt	-8%	nt	4	nt	6%
CNC(=S)N/N=C(\C)c1ccc(C)c(C)c1	-9%	3.3µM*	26%	-7	6%	2.6µM*
CCn1c(SCC(=O)NC2(C#N)CCCCC2)nc2ccccc2c1=O	2%	6%	0%	10	-1%	8%
COc1ccc(CNC(=S)NCc2ccc(OC(C)C)cc2)cc1	18µM*	?	-18%	-2	4%	-28%
CNC(=S)/N=C/NOCc1c(Cl)cccc1Cl	13%	-1%	6%	6	0%	7%
Cc1ccc(NC(=O)C(CC(C)C)NS(=O)(=O)c2ccc3c(c2)oc(=O)n3C)c(C)c1 (configuration not stated)	13%	-11%	13%	nt	-3%	17%
O=C1CC(c2cccs2)c2cc3c(cc2N1)OCCO3 (configuration not stated)	-15%	21µM*	-2%	7	2%	?
O=S(=O)(N/N=C\c1c(F)cccc1Cl)c1ccc(Cl)cc1	0%	?	16%	6	5%	13µM*

Assay outcomes as filed in PubChem BioAssay.
